# From PubChem BioAssay
# A number with no mark means an inactive call. For part of these data: Measured potencies and affinities stand elsewhere. Calls of active or inactive are those of the source. Unless noted, how the calls were made is not given here.
# Key:
# [1] = antimalarial activity against Dd2 strain (AID 2302;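 active means growth inhibition above 50% at the single 2 µM test dose, taken to imply half-maximal potency below 2 µM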;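 further: 0% = DMSO untreated growth and 100% = chloroquine plus artemisinin killed control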); settings: P. falciparum Dd2 in RBCs, LDH growth readout, 72 h; at 2 µM; hits give high values
# [2] = HepG2 cytotoxicity, primary screen, cytotoxicity control for P. falciparum antimalarial project, cell-based, ATP luminescence (AID 2303;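 active means inhibition above 50%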;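 further: 0% = DMSO wells and 100% = digitonin-killed cells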); settings: HepG2 viability, 24-48 h, at 10 µM, hits give high values
# [3] = molecular target: L-lactate dehydrogenase (Plasmodium falciparum (isolate CDC / Honduras)) (UniProt Q27743); assay: PfLDH activity inhibition – cell lysate, 3D7 strain, counter-screen for P. falciparum growth inhibition project (AID 2304);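 further: 0% = vehicle and 100% = reference inhibitor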; settings: P. falciparum 3D7 crude extract, LDH APAD/NBT absorbance; at 2 µM; hits give high values
# L-lactate dehydrogenase (Plasmodium falciparum (isolate CDC / Honduras)), sequence (Q27743 whole entry, looked up): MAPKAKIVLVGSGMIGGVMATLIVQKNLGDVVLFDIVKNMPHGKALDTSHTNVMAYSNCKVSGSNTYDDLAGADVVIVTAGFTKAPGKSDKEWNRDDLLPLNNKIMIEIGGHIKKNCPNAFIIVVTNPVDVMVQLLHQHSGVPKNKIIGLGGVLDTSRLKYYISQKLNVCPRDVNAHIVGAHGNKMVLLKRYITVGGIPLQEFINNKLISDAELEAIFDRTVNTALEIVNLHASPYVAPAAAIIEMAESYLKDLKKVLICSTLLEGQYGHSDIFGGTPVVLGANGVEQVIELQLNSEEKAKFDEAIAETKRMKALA
# [4] = inhibition of 3D7 malaria parasite growth – strain 3D7 (AID 2306);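 further: 0% = DMSO wells and 100% = chloroquine plus artemisinin control wells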; settings: P. falciparum 3D7 erythrocytic growth, LDH absorbance, 72 h; at 2 µM; hits give high values
# [5] = molecular target: Calcium-dependent protein kinase 1 (Plasmodium falciparum (isolate 3D7)) (UniProt P62344); assay: PfCDPK1 kinase inhibitors, biochemical, TCAMS library (AID 1159585; cut-off not given, nearly all actives have IC50 up to about 0.98 µM;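 further: inhibitors leave more ATP so luminescence rises with inhibition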); settings: recombinant PfCDPK1, Kinase-Glo ATP depletion luminescence
# Calcium-dependent protein kinase 1 (Plasmodium falciparum (isolate 3D7)), sequence (P62344 whole entry, looked up): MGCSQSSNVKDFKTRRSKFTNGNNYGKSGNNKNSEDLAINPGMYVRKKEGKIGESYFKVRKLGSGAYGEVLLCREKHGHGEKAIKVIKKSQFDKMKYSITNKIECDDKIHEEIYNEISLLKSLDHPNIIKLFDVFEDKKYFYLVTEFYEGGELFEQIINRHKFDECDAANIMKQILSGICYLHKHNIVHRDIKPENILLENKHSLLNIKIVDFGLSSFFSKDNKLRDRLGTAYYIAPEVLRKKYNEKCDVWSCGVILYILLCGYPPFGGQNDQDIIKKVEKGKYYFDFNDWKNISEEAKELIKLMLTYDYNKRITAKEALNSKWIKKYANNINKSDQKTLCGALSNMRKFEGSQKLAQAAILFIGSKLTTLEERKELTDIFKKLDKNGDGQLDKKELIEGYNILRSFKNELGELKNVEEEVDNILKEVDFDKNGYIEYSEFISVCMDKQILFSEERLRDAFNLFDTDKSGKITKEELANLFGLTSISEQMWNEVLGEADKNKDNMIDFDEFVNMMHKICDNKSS
# [6] = molecular target: Plasmodium falciparum protein kinase 6 (PK6, PF3D7_1337100) (UniProt Q8IDW1); assay: PfPK6 kinase inhibitors, biochemical, TCAMS library (AID 1159586); settings: recombinant PfPK6, Kinase-Glo ATP depletion luminescence
# Plasmodium falciparum protein kinase 6 (PK6, PF3D7_1337100), sequence (Q8IDW1 1-305): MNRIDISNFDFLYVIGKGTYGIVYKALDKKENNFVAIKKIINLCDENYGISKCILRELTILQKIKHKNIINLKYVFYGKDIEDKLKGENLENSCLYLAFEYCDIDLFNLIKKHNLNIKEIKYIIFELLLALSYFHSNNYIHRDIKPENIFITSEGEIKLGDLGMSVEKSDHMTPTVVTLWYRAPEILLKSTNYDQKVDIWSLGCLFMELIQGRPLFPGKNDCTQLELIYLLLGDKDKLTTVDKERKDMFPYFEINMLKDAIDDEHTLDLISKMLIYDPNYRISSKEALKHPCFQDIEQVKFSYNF
# [7] = molecular target: Protein kinase 7 (PK7), Plasmodium falciparum 3D7 (PF3D7_0213400) (UniProt Q7YTF7); assay: inhibition of Plasmodium PK7 catalytic activity – biochemical, TCAMS antimalarial set, Kinase-Glo luminescence (AID 1159587); settings: recombinant PfPK7, Kinase-Glo ATP depletion luminescence
# Protein kinase 7 (PK7), Plasmodium falciparum 3D7 (PF3D7_0213400), sequence (Q7YTF7 1-343): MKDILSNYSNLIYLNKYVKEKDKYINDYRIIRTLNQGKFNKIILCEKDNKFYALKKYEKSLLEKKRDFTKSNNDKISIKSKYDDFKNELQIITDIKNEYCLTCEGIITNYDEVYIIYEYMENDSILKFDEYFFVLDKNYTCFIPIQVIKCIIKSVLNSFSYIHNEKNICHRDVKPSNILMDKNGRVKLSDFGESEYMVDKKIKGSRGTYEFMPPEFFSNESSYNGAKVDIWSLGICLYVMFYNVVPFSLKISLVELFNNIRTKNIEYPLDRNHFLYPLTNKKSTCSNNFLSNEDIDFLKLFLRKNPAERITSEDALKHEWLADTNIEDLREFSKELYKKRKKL
# [8] = molecular target: Calcium-dependent protein kinase 4 (Plasmodium falciparum (isolate 3D7)) (UniProt Q8IBS5); assay: PfCDPK4 kinase inhibitors, biochemical, TCAMS library (AID 1159588; cut-off not given, nearly all actives have IC50 up to about 0.91 µM); settings: recombinant PfCDPK4, Kinase-Glo ATP depletion luminescence
# Calcium-dependent protein kinase 4 (Plasmodium falciparum (isolate 3D7)), sequence (Q8IBS5 whole entry, looked up): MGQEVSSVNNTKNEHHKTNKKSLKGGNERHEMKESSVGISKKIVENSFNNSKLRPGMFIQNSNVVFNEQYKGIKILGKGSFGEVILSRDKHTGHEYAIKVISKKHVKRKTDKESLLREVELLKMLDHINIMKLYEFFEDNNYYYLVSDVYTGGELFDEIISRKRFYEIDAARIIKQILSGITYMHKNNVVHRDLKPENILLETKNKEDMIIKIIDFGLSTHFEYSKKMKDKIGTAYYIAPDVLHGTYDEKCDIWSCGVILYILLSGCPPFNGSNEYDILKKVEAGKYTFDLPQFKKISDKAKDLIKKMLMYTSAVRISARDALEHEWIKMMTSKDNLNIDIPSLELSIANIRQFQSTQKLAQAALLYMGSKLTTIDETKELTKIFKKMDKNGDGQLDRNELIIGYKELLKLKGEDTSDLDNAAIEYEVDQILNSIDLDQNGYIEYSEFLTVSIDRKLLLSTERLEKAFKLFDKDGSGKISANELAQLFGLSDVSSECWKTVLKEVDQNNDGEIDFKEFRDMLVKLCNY
Structure (SMILES),growth inhibition [1],inhibition [2],inhibition [3] [%],growth inhibition [4],outcome [5],outcome [6],outcome [7],outcome [8]
O=C(NCc1cccc(CN2CCOCC2)c1)c1cc(Br)cc(N2CCN(c3ccncc3)CC2)c1,29%,25%,-2,99% (active),inactive,inactive,inactive,inactive
Oc1ccc(CNCCCCCCNCCc2ccc(Cl)cc2)cc1O,7%,2%,2,94% (active),inactive,inactive,inactive,inactive
CCNc1cc(C)nc(Nc2ccc(NC(=O)c3ccc(OC)c(OC)c3)cc2)n1,65% (active),19%,0,101% (active),inactive,inactive,inactive,inactive
CCCc1cc(NCC)nc(Nc2ccc(C)cc2)n1,16%,22%,-1,95% (active),inactive,inactive,inactive,inactive
O=C(N[C@@H](Cc1ccccc1)C(=O)NCCN1CCCCC1)c1ccc(O)c(-c2ccc(Cl)c(Cl)c2)c1,97% (active),6%,-3,99% (active),inactive,inactive,inactive,inactive
COc1cc(CNCCCNc2nc3ccsc3c(=O)[nH]2)c2[nH]cc(Cl)c2c1,-2%,29%,2,96% (active),inactive,inactive,inactive,inactive
CCCn1c(=N)c(C(=O)NCCc2ccccc2)cc2c(=O)n3cccc(C)c3nc21,64% (active),8%,2,100% (active),inactive,inactive,inactive,inactive
Cc1cc(NC(=O)Nc2cccc(Cl)c2Cl)c2ccccc2n1,25%,-5%,1,96% (active),inactive,inactive,inactive,inactive
Cc1ccc(C2(C)CN(CCCOc3cccc(-c4ccc(C(=O)NC(C)C)cc4)c3)CCO2)cc1 (stereo not drawn),89% (active),15%,0,93% (active),inactive,inactive,inactive,inactive
O=c1[nH]c2c(cc1CNC1CCCCC1)c(-c1cccc(F)c1)nn2-c1ccccc1,89% (active),6%,7,95% (active),inactive,inactive,inactive,inactive
CC(C)(C)N1CCC(N(Cc2ccc(-c3ccc(C(F)(F)F)cc3)cc2)C(=O)Cn2c(CCc3cccc(F)c3F)cc(=O)c3cccnc32)CC1,63% (active),100% (active),-1,102% (active),inactive,inactive,inactive,inactive
COc1cc(-c2[nH]c(-c3ccc(OCCN(C)C)cc3)cc2-c2ccncc2)ccc1Cl,33%,3%,1,93% (active),inactive,inactive,inactive,inactive
N#Cc1ccc2c(c1)CCN(CCC1CCC(NC(=O)c3cc4cccc([N+](=O)[O-])c4[nH]3)CC1)C2 (stereo not drawn),28%,-4%,-5,100% (active),inactive,inactive,inactive,inactive
COc1cccc(OC)c1CN1CCC(N(C)CCCCCCCCCN2CCC(OC(=O)Nc3ccccc3-c3ccccc3)CC2)CC1,98% (active),100% (active),-1,98% (active),inactive,inactive,inactive,inactive
CN(CCC(O)c1ccc(Cl)c(Cl)c1)C[C@H]1C[C@@H]1C(=O)c1ccccc1 (stereo partly drawn),96% (active),11%,-3,98% (active),inactive,inactive,inactive,inactive
CCCCCCCN1CC[C@@H](CCC(O)c2ccnc3ccc(OC)cc23)[C@@H](CC)C1 (stereo partly drawn),93% (active),34%,-1,97% (active),inactive,inactive,inactive,inactive
Cc1ccc2nc(C)cc(NN=Cc3cccc(Cl)c3)c2c1,98% (active),12%,2,102% (active),inactive,inactive,inactive,inactive
Cn1cncc1C(=O)Nc1cccc(-c2csc(-c3nc4ccccc4[nH]3)c2)c1,64% (active),15%,-3,102% (active),inactive,inactive,inactive,inactive

Structure (SMILES),growth inhibition [1],inhibition [2],inhibition [3] [%],growth inhibition [4],outcome [5],outcome [6],outcome [7],outcome [8]
CCN(c1cc(C)nc(Nc2ccc(Cl)cc2)n1)[C@H]1CCN(Cc2ccccc2)C1,31%,46%,2,94% (active),inactive,inactive,inactive,inactive
CS(=O)(=O)CCNCc1ccc(-c2cc3c(Nc4ccc(OCc5cccc(F)c5)c(Cl)c4)ncnc3s2)[nH]1,95% (active),5%,2,99% (active),inactive,inactive,inactive,inactive
O=C1C(c2ccccc2)=C(Nc2cccc([N+](=O)[O-])c2)c2ccccc21,88% (active),-3%,1,88% (active),inactive,inactive,inactive,inactive
Cc1cc(Nc2ccc(O)cc2)nc2cccc(O)c12,28%,22%,-6,99% (active),inactive,inactive,inactive,inactive
COc1cc2ncnc(NCCc3ccccc3Cl)c2cc1OC,11%,0%,3,88% (active),inactive,inactive,inactive,inactive
O=C(NCCCCN1CCN(c2cccc3ccccc23)CC1)c1ccc(NC(=O)c2ccc(Cl)cc2)cc1,64% (active),38%,6,101% (active),inactive,inactive,inactive,inactive
Cc1cc(NN=Cc2ccc([N+](=O)[O-])cc2)c2ccc(F)cc2n1,22%,-3%,0,101% (active),inactive,inactive,inactive,inactive
O=C(Nc1ccc(OC2CCN(Cc3ccccc3)C2)c(Cl)c1)c1ccsc1 (stereo not drawn),75% (active),12%,1,93% (active),inactive,inactive,inactive,inactive
CC(C)CN(c1nc(C(=O)NNC(=O)[C@H](CC2CC2)NC(=O)c2cc3cc(OCCN(C)C)ccc3o2)cs1)C1CC1,97% (active),-5%,-4,87% (active),inactive,inactive,inactive,inactive
CCc1ccc(C2CCN(CCCCNC(=O)c3ccc(-c4ccc(Cl)cc4)cc3)CC2)c(O)c1,99% (active),48%,2,101% (active),inactive,inactive,inactive,inactive
CC(C)NCc1ccc(-c2ccc(CN3CCCC(c4ccccc4)C3)cc2)c(C(=O)NCC2CCCCC2)c1 (stereo not drawn),53% (active),79% (active),-3,97% (active),inactive,inactive,inactive,inactive
CC(C)(C)c1ccc(NC(=O)c2cccc(CN3CCCN(CC4CCCCC4)CC3)c2)cc1,47%,97% (active),1,93% (active),inactive,inactive,inactive,inactive
COc1cc2nc(N3CCC(CNC(=O)c4ccc(NC(=O)c5ccc(Cl)cc5)cc4)CC3)nc(N)c2cc1OC,100% (active),98% (active),0,101% (active),inactive,inactive,inactive,inactive
CC(C)N(Cc1ccc(-c2ccc(C(F)(F)F)cc2)cc1)C(=O)Cn1c(SCc2cccc(F)c2F)cc(=O)c2cc(CN3CCCCC3)ccc21,59% (active),97% (active),-8,103% (active),inactive,inactive,inactive,inactive
C[C@@H]1CN(c2cnn(Cc3cccc(NC(=O)Nc4ccc(-c5ccccc5)cc4)c3)c(=O)c2Cl)C[C@H](C)N1,67% (active),6%,1,101% (active),inactive,inactive,inactive,inactive
CC(C)c1ccc(NC(=O)c2ccc(C(=O)NC3CCN(Cc4ccccc4)CC3)cc2)cc1,7%,30%,-3,88% (active),inactive,inactive,inactive,inactive
Cc1cc(NCCC(=O)Nc2ccccc2)nc(NCCc2ccc(F)cc2)n1,43%,26%,2,101% (active),inactive,inactive,inactive,inactive
O=C(Nc1ccc(Cn2ncc(N3CCCNCC3)c(Cl)c2=O)cc1)Nc1ccc(SC(F)(F)F)cc1,68% (active),9%,4,93% (active),inactive,inactive,inactive,inactive
